Measurements as given in PubChem BioAssay (NCI).
The panel holds about 83,000 compounds, 20% with a hit somewhere; the sample as a whole holds those more often.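 Single-concentration screen, 48 h exposure, 96-well plates. Endpoint: percent growth. Below 10 = active.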 A number with no mark means an inactive call. The source made the active and inactive calls.

Experiments:
Assay in all cases: NCI-60 one-dose screen, 48 h (100 = growth as untreated, 0 = no growth, -100 = all killed)
Conditions in all cases: 10 µM unless noted
DU-145 prostate = system: DU-145 prostate
K-562 leukemia = system: K-562 leukemia
MALME-3M melanoma = system: MALME-3M melanoma
MDA-MB-231 breast = system: MDA-MB-231 breast
RXF 393 renal = system: RXF 393 renal
SF-268 CNS = system: SF-268 CNS
SF-295 CNS = system: SF-295 CNS
SF-539 CNS = system: SF-539 CNS
UACC-257 melanoma = system: UACC-257 melanoma
M14 melanoma = system: M14 melanoma
HCT-15 colon = system: HCT-15 colon
HT29 colon = system: HT29 colon
SNB-75 CNS = system: SNB-75 CNS
SNB-19 CNS = system: SNB-19 CNS
U251 CNS = system: U251 CNS
SK-MEL-5 melanoma = system: SK-MEL-5 melanoma
UACC-62 melanoma = system: UACC-62 melanoma
LOX IMVI melanoma = system: LOX IMVI melanoma
SK-MEL-28 melanoma = system: SK-MEL-28 melanoma
PC-3 prostate = system: PC-3 prostate

SMILES | growth (DU-145 prostate) | growth (K-562 leukemia) | growth (MALME-3M melanoma) | growth (MDA-MB-231 breast) | growth (RXF 393 renal) | growth (SF-268 CNS) | growth (SF-295 CNS) | growth (SF-539 CNS) | growth (UACC-257 melanoma) | growth (M14 melanoma) | growth (HCT-15 colon) | growth (HT29 colon) | growth (SNB-75 CNS) | growth (SNB-19 CNS) | growth (U251 CNS) | growth (SK-MEL-5 melanoma) [%] | growth (UACC-62 melanoma) | growth (LOX IMVI melanoma) | growth (SK-MEL-28 melanoma) | growth (PC-3 prostate)
O=C(Nc1ncc(Cc2ccccc2)s1)c1cc(-c2ccccc2)nc2ccccc12 | 110% | 103% | 98% | 104% | 90.5% | 103% | 107% | 101% | 92.9% | 93.3% | 94.7% | 104% | 92.6% | 98.1% | 98.2% | 98.8 | 89.8% | 86.7% | 105% | 
O=C1C(c2c(O)[nH]c3ncccc23)=Nc2ccccc21 | 81.2% | 85.5% | 139% | 78.3% | 71.2% | 84.4% | 102% | 90.9% | 96.5% | 93.7% | 77.9% | 93.8% | 68.1% | 96.4% |  | 75.4 | 79.6% | 76.3% | 123% | 
O=C1C=CC2(O)OC(c3ccccc3)CC(=O)C2=C1O (stereo unspecified) | 15.7% | 72.6% | 95.7% | 73.2% | 94% | 40.4% | 107% | 86.1% | 87.9% | 90.3% | 64.9% | 108% | 92% | 87.8% |  | 89.8 | 80.7% | 77% | 95.7% | 
Cc1nc2ccccc2c(/C=C/c2ccc(Cl)cc2)c1C(=O)/C=C/c1ccccc1 | 9.75% (active) | 6.19% (active) | -20.4% (active) | 9.11% (active) | -41.8% (active) | 51.3% | 10.7% | -48.8% (active) | -3.79% (active) | -0.144% (active) | -30.3% (active) | -15.7% (active) | 39.7% | -16.2% (active) | -74.3% (active) | 13.7 | 0.158% (active) | -85.3% (active) | 8.62% (active) | 
O=C(COc1ccc(/C=C2\Oc3ccccc3C2=O)cc1)Nc1nccs1 | 109% | 70.1% | 98.1% | 76.6% | 95.5% | 75.1% | 116% | 99.9% | 113% | 105% | 104% | 107% | 51.3% | 102% |  | 105 | 90.6% | 85.1% | 129% | 78.7%
Cc1ccc2c(c1)CC(O)CC1C(=O)N(CCO)CC(=O)N21 (stereo unspecified) | 111% | 101% | 100% | 92.4% | 90.5% | 99.7% | 101% | 102% | 81.1% | 103% | 106% | 96.1% | 83% | 102% |  | 104 | 97.3% | 96.2% |  | 96.8%
C1=C2CCCC3=Cc4ccccc4OC23Oc2ccccc21 | 28.1% | 15.3% | 56.8% | 43.5% | 9.77% (active) | 31.6% | 11.3% | 7.81% (active) | 40.1% | 19.2% | 20.1% | 5.93% (active) | 23% | 27.4% |  | 20 | 14.5% | 23% | 54.2% | 34.7%
O=C(O)c1cc2ccccc2s1 | 124% | 107% | 130% | 104% | 110% | 107% | 97.8% | 101% | 105% | 110% | 106% | 110% | 97.9% | 111% |  | 104 | 107% | 99.6% | 117% | 96.4%
N#Cc1c(-c2ccc(F)cc2)cc(-c2cccc(Cl)c2)[nH]c1=O | 73.9% | 56.2% | 70.1% | 60.7% | 51.7% | 41.9% | 71.4% | 9.45% (active) | 93.8% | 82.3% | 58.1% | 110% | -25.5% (active) | 42.7% |  | 70.1 | 40.9% | 63.6% | 83.9% | 72.7%
Cn1ccnc1C(=O)/C=C/c1ccc(C(=O)Nc2c(F)c(F)c(F)c(F)c2F)cc1 | 12.3% | 1.03% (active) | 80.9% | 7.97% (active) | -52% (active) | 3.53% (active) | 18.2% | -69.9% (active) | 73.7% | 19.2% | -15.5% (active) | 1.2% (active) | 7.64% (active) | 5.66% (active) |  | 53.1 | 29.3% | -83.5% (active) | 82.5% | 7.27% (active)
Cc1nc2c(c(-c3ccccc3)n1)Cc1c(ccc3ccccc13)O2 | 115% | 132% | 126% | 83% | 105% | 94.8% | 112% | 96.7% | 113% | 104% | 107% | 89.1% | 92.2% | 110% | 102% |  | 83.8% | 91.5% | 107% | 
Cc1c(-c2cnc3ccc(Cl)cc3c2C(=O)O)nnn1-c1ccc(Cl)cc1 | 114% | 101% | 99.6% | 85.8% | 122% | 111% | 97.7% | 99.6% | 95.9% | 69.8% | 104% | 101% | 95.3% | 93.1% |  |  | 82.5% | 98.8% | 105% | 98.5%
CC1(C)CCC[C@]23C(=O)O[C@](O)(C(=O)C4=C[C@@](C)(/C=C/CCCc5ccc6ccc7cccc8ccc5c6c78)CC[C@@]42O)[C@@H]13 | -85.7% (active) | 5.77% (active) | -93.6% (active) | -69.9% (active) | -86.2% (active) | -45.3% (active) | -76.7% (active) | -96.6% (active) | -68.7% (active) | -62% (active) | -69.3% (active) | -69.5% (active) | -78.8% (active) | -95.5% (active) |  |  | -75.5% (active) | -85.5% (active) | -86.6% (active) | -48.8% (active)
